Experimental findings from PubChem BioAssay (NCATS) are described below.

“And” between values parts separate entries of the source, which are not always exact repeats. Equal values may be shown once. Records with an inconclusive call do not appear. The source made the active and inactive calls. Unless noted, calls follow the shape of the dose curve; as a rule, active = well fitted cell-killing curve with a large enough effect; inconclusive = small, poorly fitted or top-dose-only effect; inactive = flat fitted curve, though single readings scatter.

Test [1] is described as follows: Cell Viability - LYMP2-020 (AID 986).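 Also: series mostly up to about 92 µM; cells exposed to compound for 24 h at 37 °C; plate controls were DMSO only for no effect and tetraoctylammonium bromide at 92 µM for full effect; nearly all actives have a fitted effect of over 55% in size.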 The procedure, abridged: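 Seed 2500 cells per well and incubate 5 hr at 37 C. Add compounds at a concentration series and incubate 24 hr at 37 C. Add CellTiter-Glo, wait 30 min at RT, read luminescence, and fit a Hill curve for AC50.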
Test [2] is described as follows: Cell Viability - LYMP2-022 (AID 987).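 Also: 0% = DMSO alone and full effect = tetraoctylammonium bromide at 92 µM; nearly all actives have a fitted effect of over 55% in size.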 The procedure, abridged:
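Cells were seeded at 2500 per well, rested 5 hr at 37 C, and treated with titrated compounds for 24 hr at 37 C. Cellular ATP was then quantified by luciferase luminescence, and AC50 values were derived from Hill-modelled concentration-response curves.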

Test [3] is described as follows: Cell Viability - LYMP2-024 (AID 988).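 Also: plate controls were DMSO only for no effect and 92 µM tetraoctylammonium bromide for full effect; nearly all actives have a fitted effect of over 60% in size.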 The procedure, abridged: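 qHTS cytotoxicity, human lymphoblastoid line, complete medium; 24 h cpd treatment, 37 C; CellTiter-Glo ATP luminescence readout; tetraoctylammonium bromide positive control; AC50 via Hill fit.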
Test [4] in a line: Cell Viability - LYMP2-026 (AID 989).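 Also: cells exposed to compound for 24 h at 37 °C; % is scaled to controls: 0 for no effect and ±100 for the full control effect; nearly all actives have a fitted effect of over 50% in size.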 The procedure, abridged:
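Cells are seeded at 2500 per well and held 5 hr at 37 C. Compounds are added in concentration series for 24 hr, then CellTiter-Glo reagent is applied and luminescence read.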

Test [5] in a line: Cell Viability - LYMP1-002 - Assay at 24 hr (AID 993). Also: % is scaled to controls: 0 for no effect and ±100 for the full control effect. The procedure, abridged: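 Acute toxicity is measured as concentration-dependent loss of cellular ATP in a human lymphoblastoid line (Coriell LYMP1-002) after 24 h treatment in complete medium. ATP is quantified by luciferase luminescence and AC50 derived by Hill modelling.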
Test [6] in a line: Cell Viability - LYMP1-002 - Assay at 40 hr (AID 994).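 Also: 0% = DMSO only and full inhibition = 92 µM tetraoctylammonium bromide; nearly all actives have a fitted effect of over 60% in size.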 The procedure, abridged: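 Cells are plated at 2500 per well and rested 5 hr at 37 C. Compounds are added and incubated 40 hr at 37 C. CellTiter-Glo reagent is added for 30 min at room temperature before luminescence is read.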
Test [7] is described as follows: qHTS Assay for Identification of Small Molecule Inducers of Hypoxia Response (AID 2120; active = well fitted curve in the direction sought with a large enough effect in the signal ratio, with a control signal flat, not every such curve was filed as active; the % refers to the signal ratio; also: 0% is about no effect). The procedure, abridged: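 Cell-based qHTS for reporter induction: hypoxia response element controlled beta-lactamase in ME-180 cells. Compounds incubated 17 h at 37 degrees C; activity from blue/green (460/530 nm) ratio, inducers ranked by AC50.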
Test [8] deals with Glucocorticoid receptor (Homo sapiens) (UniProt P04150). As to the kind of experiment: qHTS assay for small molecule antagonists of glucocorticoid receptor signaling (AID 588533; active = well fitted inhibition curve with a large enough effect in the signal ratio, with a control signal flat, not every such curve was filed as active; the % refers to the signal ratio;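 also: cells stimulated with 2 nM dexamethasone as agonist; % is scaled to controls: 0 for no effect and ±100 for the full control effect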). The procedure, abridged: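 Antagonist-mode qHTS: compound titrations added to GRE-bla HeLa cells, then dexamethasone 2 nM final; 18 h, 37 C. CCF4 FRET fluorescence normalized to dexamethasone and DMSO; IC50 from Hill fit.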
(Quantitative high-throughput screening tests each substance at several concentrations.)

Test [9] can be described thus: qHTS assay for small molecule antagonists of peroxisome proliferator-activated receptor delta signaling (AID 588535; active = well fitted inhibition curve with a large enough effect in the signal ratio, with a control signal flat, not every such curve was filed as active; the % refers to the signal ratio;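 as to max response: cells co-treated with a PPAR-delta agonist as stimulator during compound exposure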). Conditions: HEK293T PPARd-UAS-bla, beta-lactamase FRET ratio, 18 h; 460 nm channel. The procedure, abridged:
(§1)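 Inhibition of PPAR-delta response element-driven beta-lactamase expression is measured in HEK293T cells exposed to a compound titration series for 18 hrs at 37 C. Half-maximal inhibition comes from Hill equation fitting.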

For test [10], the target named is Peroxisome proliferator-activated receptor delta (Homo sapiens) (UniProt Q03181). The test is described as above. The procedure, abridged:
as §1

Test [11] has as its target Peroxisome proliferator-activated receptor gamma (Homo sapiens) (UniProt P37231). As to the kind of experiment: qHTS assay for small molecule agonists of peroxisome proliferator-activated receptor gamma signaling (AID 588536; active = well fitted curve in the direction sought with a large enough effect in the signal ratio, with a control signal flat, not every such curve was filed as active; the % refers to the signal ratio;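 also: 0% = DMSO basal wells and 100% = rosiglitazone at 2 µM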). The procedure, abridged:
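This is an agonist-mode beta-lactamase reporter assay in HEK293 PPAR-gamma-UAS-bla cells with 1% charcoal/dextran FBS. Compound titrations ran 16 h at 37 C before CCF4 detection. EC50 and efficacy are Hill fits scaled to 2 uM rosiglitazone (100%) and DMSO basal.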

The target in test [12] is Glucocorticoid receptor (Homo sapiens) (UniProt P04150). Put plainly: qHTS assay for small molecule agonists of glucocorticoid receptor signaling (AID 588532; active = well fitted curve in the direction sought with a large enough effect in the signal ratio, with a control signal flat; the % refers to the signal ratio;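 also: 100% = dexamethasone at 0.1 µM and 0% = DMSO only wells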). To be noted: HeLa MMTV-bla, beta-lactamase ratio, agonist, 18 h; stronger effect = higher value; percent of dexamethasone control, DMSO zero. The procedure, abridged: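 MMTV-bla HeLa, beta-lactamase reporter; medium with 1% charcoal/dextran-stripped FBS; cpds up to 92 uM, 18 h, 37 C; CCF4 readout 460/530 nm; Hill fit → EC50, efficacy vs 0.1 uM dexamethasone = 100%.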

The target of test [13] is Peroxisome proliferator-activated receptor gamma (Homo sapiens) (UniProt P37231). As to the kind of experiment: qHTS assay for small molecule antagonists of peroxisome proliferator-activated receptor gamma signaling (AID 588537; active = well fitted inhibition curve with a large enough effect in the signal ratio, with a control signal flat, not every such curve was filed as active; the % refers to the signal ratio;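 also: reporter cells co-stimulated with 50 nM rosiglitazone agonist during compound treatment; % of control where 0% means no effect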). The procedure, abridged: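 Compounds are tested as concentration series for inhibition of rosiglitazone-driven (50 nM) reporter expression in GeneBLAzer PPAR-gamma-UAS-bla HEK293 cells. After 16 h at 37 C, CCF4 substrate is added for 2 h at room temperature and blue/green fluorescence is measured.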

The target in test [14] is Vitamin D3 receptor (Homo sapiens) (UniProt P11473). As to the kind of experiment: qHTS assay for small molecule agonists of vitamin D receptor signaling (AID 588543; calls by dose curve;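 also: 0% = DMSO basal and 100% = reference agonist control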). The procedure, abridged:
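β-lactamase reporter, VDR-UAS-bla HEK293T, agonist mode. Cells plated 5 h at 37 °C, compound titration 16 h at 37 °C, CCF4 dye 2 h RT, ratio 460/530 nm. Hill fit → EC50, efficacy vs 50 nM 1α,25-(OH)2D3.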

For test [15] the target is unchanged. Put plainly: qHTS assay for small molecule antagonists of vitamin D receptor signaling (AID 588541; calls by dose curve;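 also: receptor activated by calcitriol during compound treatment; series mostly up to about 77 µM; % is scaled to controls: 0 for no effect and ±100 for the full control effect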). The procedure, abridged: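 VDR-UAS-bla HEK293T cells (2000/well, 2% charcoal-stripped FBS) were treated with titrated compounds plus 1-alpha,25-dihydroxyvitamin D3 (50 nM or 3 nM final) for 16 h at 37 C. CCF4 beta-lactamase fluorescence was read; Hill fits gave IC50.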

Chain of Peroxisome proliferator-activated receptor delta (Homo sapiens) (Q03181 whole entry, looked up): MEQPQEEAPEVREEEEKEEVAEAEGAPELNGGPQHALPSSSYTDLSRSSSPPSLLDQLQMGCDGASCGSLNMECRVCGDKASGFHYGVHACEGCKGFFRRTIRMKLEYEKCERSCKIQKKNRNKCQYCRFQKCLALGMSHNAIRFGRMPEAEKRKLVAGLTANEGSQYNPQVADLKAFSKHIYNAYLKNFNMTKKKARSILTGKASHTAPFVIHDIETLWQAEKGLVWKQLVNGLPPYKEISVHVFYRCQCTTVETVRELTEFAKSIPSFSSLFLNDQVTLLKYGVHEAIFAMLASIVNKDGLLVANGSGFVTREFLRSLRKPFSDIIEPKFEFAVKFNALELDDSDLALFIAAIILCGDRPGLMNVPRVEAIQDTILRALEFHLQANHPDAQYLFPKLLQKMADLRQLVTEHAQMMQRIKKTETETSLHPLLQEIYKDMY
Chain of Vitamin D3 receptor (Homo sapiens) (P11473 whole entry, looked up): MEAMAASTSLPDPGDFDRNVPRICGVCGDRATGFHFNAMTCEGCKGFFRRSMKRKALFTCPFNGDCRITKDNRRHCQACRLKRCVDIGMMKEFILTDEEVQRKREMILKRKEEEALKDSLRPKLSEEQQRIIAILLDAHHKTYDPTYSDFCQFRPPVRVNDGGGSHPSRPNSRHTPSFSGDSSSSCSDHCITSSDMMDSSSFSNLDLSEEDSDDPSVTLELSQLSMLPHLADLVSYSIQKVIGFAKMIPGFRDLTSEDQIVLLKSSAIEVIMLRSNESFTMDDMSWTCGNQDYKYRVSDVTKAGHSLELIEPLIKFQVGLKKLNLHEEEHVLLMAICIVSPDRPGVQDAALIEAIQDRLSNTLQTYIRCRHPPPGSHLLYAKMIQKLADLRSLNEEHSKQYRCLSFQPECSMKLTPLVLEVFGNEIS
Chain of Glucocorticoid receptor (Homo sapiens) (P04150 whole entry, looked up): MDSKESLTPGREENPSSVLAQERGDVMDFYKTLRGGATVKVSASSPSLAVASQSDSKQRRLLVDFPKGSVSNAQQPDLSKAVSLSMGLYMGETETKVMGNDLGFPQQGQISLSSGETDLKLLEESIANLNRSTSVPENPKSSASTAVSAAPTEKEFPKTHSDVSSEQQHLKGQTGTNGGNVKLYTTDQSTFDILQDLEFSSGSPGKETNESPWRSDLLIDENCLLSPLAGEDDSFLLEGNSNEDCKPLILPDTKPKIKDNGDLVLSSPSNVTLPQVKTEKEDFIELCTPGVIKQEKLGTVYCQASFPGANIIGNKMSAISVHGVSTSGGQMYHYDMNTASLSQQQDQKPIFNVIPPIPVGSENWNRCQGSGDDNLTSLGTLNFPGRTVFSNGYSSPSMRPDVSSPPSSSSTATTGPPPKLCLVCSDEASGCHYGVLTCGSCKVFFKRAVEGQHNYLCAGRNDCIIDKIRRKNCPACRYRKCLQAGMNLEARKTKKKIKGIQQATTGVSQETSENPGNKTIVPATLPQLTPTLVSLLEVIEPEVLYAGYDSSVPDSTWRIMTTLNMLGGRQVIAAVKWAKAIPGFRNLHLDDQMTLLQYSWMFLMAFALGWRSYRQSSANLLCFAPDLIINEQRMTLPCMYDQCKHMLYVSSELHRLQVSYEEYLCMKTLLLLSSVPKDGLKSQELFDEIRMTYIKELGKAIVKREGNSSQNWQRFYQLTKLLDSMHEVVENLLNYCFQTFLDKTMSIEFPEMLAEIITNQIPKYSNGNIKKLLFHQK
Chain of Peroxisome proliferator-activated receptor gamma (Homo sapiens) (P37231 whole entry, looked up): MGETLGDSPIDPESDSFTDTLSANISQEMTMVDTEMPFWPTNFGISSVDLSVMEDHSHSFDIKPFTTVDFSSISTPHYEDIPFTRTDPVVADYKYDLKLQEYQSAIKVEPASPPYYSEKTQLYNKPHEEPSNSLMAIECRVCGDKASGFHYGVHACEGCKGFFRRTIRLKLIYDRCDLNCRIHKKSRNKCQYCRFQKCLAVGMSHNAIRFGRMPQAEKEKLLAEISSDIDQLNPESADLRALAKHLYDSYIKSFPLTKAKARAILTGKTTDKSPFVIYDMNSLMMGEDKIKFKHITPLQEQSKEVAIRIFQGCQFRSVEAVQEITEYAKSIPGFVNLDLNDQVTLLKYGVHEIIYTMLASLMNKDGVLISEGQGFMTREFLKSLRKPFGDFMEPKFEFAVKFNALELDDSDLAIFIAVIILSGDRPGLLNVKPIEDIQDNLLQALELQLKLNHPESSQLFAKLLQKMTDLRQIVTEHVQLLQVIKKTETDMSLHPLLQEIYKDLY

In the case of `c1ccc2n[nH]nc2c1`, the Potency result in test [1], in test [2], in [3], in test [5], in test [6] and in [10] was “inactive” in each case. The compound was called inactive in test [4], in test [7], in [8] and in test [11]. Also, the max response in test [9] is -32.1%.

For the compound `Nc1nc(CC(=O)O)cs1`, the Potency result in test [1], in test [3], in test [5] and in test [6] was “inactive” throughout. The call in test [4], in [7], in test [8], in [13] and in test [14] was inactive. Besides, the activation in test [12] is 1.59% (inactive).

Take `O=Cc1ccccc1Cl`: the Potency result in test [1], in [2], in test [3], in test [5] and in test [6] was “inactive” each time. For the same compound, the outcome in test [4], in test [7], in [8], in test [11], in test [13] and in test [15] was inactive. Besides, the result in [14] was inactive.

`CCCCCCCCN`: the Potency result in test [1], in [2], in test [3], in test [5], in test [6] and in [10] was “inactive” throughout. Besides, the call in test [4], in test [7], in [11], in test [13], in test [15] and in test [14] was inactive. Also, the max response in [9] was 13.3%.

As for `O=C(O)CN(CC(=O)O)CC(=O)O`, the Potency entry in [1], in test [2], in test [3], in test [5] and in test [6] was “inactive” in each case. The result in test [4], in test [7], in [11] and in test [13] was inactive.

On to `Cc1ccc(C)c([N+](=O)[O-])c1`, for which the Potency entry in [1], in test [2], in test [5], in [6] and in [10] was “inactive” each time. Also, the call in [4], in test [7], in test [11], in test [13] and in [14] was inactive. In test [12], the activation is -1.28% (inactive). Moreover, the max response in test [9] was -7.2%.

With `Cc1ccccc1C(=O)O`, the Potency result in test [1], in [3], in [5] and in [6] was “inactive” each time. In addition, the result in [4], in [7], in test [11], in [15] and in test [14] was inactive. For the same compound, in test [12], the activation is -5.56% (inactive).

`CCCCCNCCCCC`: the Potency result in test [1], in [2], in test [3], in test [5] and in test [6] was “inactive” in each case. In addition, the call in test [4], in [7], in [11], in test [15] and in test [14] was inactive. For the same compound, the max response in test [9] was -18.6%.

On to `CC1(N)CCC(C(C)(C)N)CC1` (stereo unspecified), for which the Potency result in test [1], in test [3] and in [6] was “inactive” each time. Moreover, the call in test [4], in test [7], in test [11], in [15] and in test [14] was inactive. In [12], the activation is 7.57% (inactive).

Turning to `[O-]/[N+](=N\O)c1ccccc1`, the Potency entry in test [1], in [2], in [3], in test [5] and in test [6] was “inactive” in each case. Further, the compound was classed as inactive in [4], in test [7], in test [11], in test [15] and in test [14].

For the compound `Cc1cccc2cccnc12`, the Potency entry in test [1], in test [2], in test [3], in test [5] and in test [6] was “inactive” in each case. Besides, the outcome in test [4], in test [7], in test [11], in test [13], in test [15] and in test [14] was inactive. In addition, the max response in test [9] was -4.69%.

As to `Nc1ccccc1S(=O)(=O)O`, the Potency entry in test [1], in test [2], in test [3], in test [5], in test [6] and in test [10] was “inactive” throughout. The compound was called inactive in test [7], in test [13], in test [15] and in test [14]. Moreover, the max response in [9] is -23.8%.

`c1ccc(Nc2ccccc2)cc1`: the Potency result in test [1], in test [2], in [3], in [6] and in [10] was “inactive” each time. Further, the compound was classed as inactive in test [4], in test [7], in test [13], in test [15] and in test [14]. Further, the max response in test [9] is -10.2% and 19.6%.

Regarding `NCCCCCCN`, the Potency entry in test [1], in test [2], in [3], in test [5] and in test [6] was “inactive” in each case. Moreover, the call in test [7], in test [11], in test [13], in test [15] and in test [14] was inactive. The max response in test [9] is -19.3%.

In the case of `CC(=O)CCc1ccccc1`, the Potency result in test [1], in [2], in test [3], in [5] and in test [6] was “inactive” each time. The outcome in [4], in test [7], in [11], in [15] and in test [14] was inactive.

For `C[C@@H]1O[C@@H](O[C@@H]2[C@@H](O)[C@H](OCCc3ccc(O)c(O)c3)O[C@H](CO[C@@H]3O[C@H](CO)[C@@H](O)[C@H](O)[C@H]3O)[C@H]2OC(=O)/C=C/c2ccc(O)c(O)c2)[C@H](O)[C@H](O)[C@H]1O`, the Potency result in [1], in [2], in test [5], in [6] and in [10] was “inactive” in each case. Also, the call in [4], in [7], in test [11], in test [15] and in test [14] was inactive. Moreover, the activation in test [12] is 2.75% (inactive). Moreover, in test [9], the max response is 20.8%.

As for `CCCCC(CC)CNCC(CC)CCCC` (stereo unspecified), the Potency entry in test [1], in [2], in test [3], in test [5], in test [6] and in test [10] was “inactive” throughout. The outcome in [4], in test [7], in [15] and in test [14] was inactive. Besides, the max response in test [9] turned out to be 11.3%.

`CCOC(=O)C(C)C(C)=O` (stereo unspecified): the Potency entry in test [1], in test [2], in [3], in test [5] and in [6] was “inactive” in each case. The result in test [4] and in [7] was inactive. Further, in [12], the activation was -10.2% (inactive).

On to `CCCCC(CC)C(=O)O` (stereo unspecified), for which the Potency entry in [1], in test [2], in [3], in [5] and in test [6] was “inactive” each time. Also, the outcome in test [4], in test [7], in test [11] and in test [13] was inactive. In [9], the max response was 18%.

As for `Cc1cccc(C)c1[N+](=O)[O-]`, the Potency result in test [1], in test [2], in test [3], in test [5], in test [6] and in test [10] was “inactive” in each case. The call in test [7], in test [11], in test [13], in [15] and in test [14] was inactive. Besides, in test [12], the activation is 4.67% (inactive) and -8.43% (inactive). Further, the max response in test [9] was 9.63% and 31.4%.
